Source: PubChem BioAssay (National Center for Advancing Translational Sciences (NCATS))
Only some compounds are listed: those with a hit (about 0.86% of all), similar ones and a draw of the others.
GLS inhibitor = blocks human kidney-isoform glutaminase activity. 410,000 compounds, 0.21% hits. O94925. GLS enzymatic activity, qHTS titration. Potency, µM (highest dose often 45.5 µM), for the others: at the top dose activity change, negative = inhibition, usual class: inhibitors
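Read-out is an Amplex red fluorescence increase coupled through glutamate oxidase and HRP, measured before and after 30 min room-temperature incubation. hKGA is in 45 mM KH2PO4 (pH 8.2) with 0.02% Tween-20; glutamine added as 1mM solution.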
APE1 inh = blocks human APE1 abasic DNA cleavage; recombinant APE1, TAMRA/BHQ-2 abasic DNA cleavage fluorescence; P27695; 350,000 compounds, 0.35% hits; Potency, µM (doses to about 65.8 µM), inactives show at the highest dose activity change, negative = inhibition, most hits filed as inhibitors;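 further: plate controls were vehicle for no effect and reference inhibitor for full effect; nearly all actives have a fitted effect of over 55% in size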
Target sequence (P27695 whole entry, looked up): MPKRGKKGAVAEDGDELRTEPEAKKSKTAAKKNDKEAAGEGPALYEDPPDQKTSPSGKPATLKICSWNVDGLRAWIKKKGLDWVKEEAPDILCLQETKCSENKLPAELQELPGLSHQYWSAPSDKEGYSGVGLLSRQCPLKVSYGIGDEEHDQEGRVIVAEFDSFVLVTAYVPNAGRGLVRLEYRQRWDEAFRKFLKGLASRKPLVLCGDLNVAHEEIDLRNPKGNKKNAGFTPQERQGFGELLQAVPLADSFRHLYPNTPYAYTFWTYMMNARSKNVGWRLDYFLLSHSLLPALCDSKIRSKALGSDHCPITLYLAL
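0.75 nM APE1 + cpd, 15 min RT; start w/ 50 nM TAMRA/BHQ-2 THF-abasic dsDNA; kinetic fluor 525/598 nm ×3 reads @60 s; Δ(read3−read1); normalized to DMSO and NSC13755 control wells.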
FEN1 inhibitor = human FEN1 inhibition. P39748. Recombinant FEN1 flap cleavage, fluorescence, 15 min. Potency, µM (top dose mostly 114 µM), without a hit: at the top dose activity change, negative = inhibition, actives largely listed as inhibitors. 390,000 compounds, 0.35% hits; further: nearly all actives have a fitted effect of over 65% in size
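Concentration–response screening of FEN1 (10 nM): 15 min compound preincubation at room temperature, reaction started with 50 nM substrate and read at 0 and 15 min. Corrected, normalized data were fitted by a four-parameter Hill equation.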
Tb PGK inh = inhibitors of T. brucei phosphoglycerate kinase. P07378. Potency, µM (highest dose often 57.5 µM), for inactives: at the top dose activity change, negative = inhibition, usual class: inhibitors. PGK/GAPDH coupled, Kinase-Glo luminescence, 60 min. 380,000 compounds, 0.043% hits; further: nearly all actives have a fitted effect of over 60% in size
Target sequence (P07378 whole entry, looked up): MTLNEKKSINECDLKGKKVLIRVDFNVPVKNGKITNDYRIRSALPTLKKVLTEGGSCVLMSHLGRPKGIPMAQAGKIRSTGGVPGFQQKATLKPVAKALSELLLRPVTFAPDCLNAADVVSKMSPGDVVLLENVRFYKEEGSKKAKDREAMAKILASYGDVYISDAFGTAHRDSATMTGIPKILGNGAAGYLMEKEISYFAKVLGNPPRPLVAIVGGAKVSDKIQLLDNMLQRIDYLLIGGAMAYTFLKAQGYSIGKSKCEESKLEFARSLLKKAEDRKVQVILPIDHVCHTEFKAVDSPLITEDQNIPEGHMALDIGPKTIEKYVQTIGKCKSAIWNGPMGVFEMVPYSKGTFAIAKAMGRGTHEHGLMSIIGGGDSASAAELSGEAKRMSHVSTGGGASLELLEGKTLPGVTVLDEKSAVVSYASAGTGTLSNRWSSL
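Luminescent ATP detection (Kinase-Glo Plus) follows a 60-minute room-temperature incubation, with wells lacking PGK as controls. Buffer: 100 mM TEA (pH 7.6), 5 mM MgCl2, 0.01% Tween-20. Coupling enzyme GAPDH (100 nM final) supplies unstable 1,3-BPG in-well.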
BLM inh = Bloom syndrome helicase (human) inhibition | P54132 | recombinant BLM DNA unwinding, fluorescence dequenching | Potency, µM (highest dose often 56.1 µM), for inactives: at the highest dose activity change, negative = inhibition, most hits filed as inhibitors | 350,000 compounds, 0.2% hits | AID 2528;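 further: plate controls were vehicle for no effect and no enzyme for full effect; nearly all actives have a fitted effect of over 35% in size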
RECQ1 inh-1 = blocks DNA unwinding by human RECQ1; AID 2549; RECQ1 DNA unwinding, red fluorescence kinetic read; Potency, µM (titrated, usually from 57.3 µM), for inactives: at the top dose activity, negative = inhibition, usual class: inhibitors; 240,000 compounds, 0.54% hits;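 further: plate controls were vehicle for no effect and no enzyme for full effect; nearly all actives have a fitted effect of over 30% in size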
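RECQ1T1 50 nM; forked duplex (20 bp + 30-nt ss tails) 200 nM, ATP 2 mM final; pH 8.0, 2 mM MgCl2, 2.5 ug/ml poly(dI-dC); 15 min compound preincubation; discontinuous kinetic read over 2 h at RT.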
RECQ1 conf = confirmation of human RECQ1 helicase inhibitors. shares compounds with RECQ1 inh-1. RECQ1 helicase DNA unwinding, fluorescence. Potency, µM (series often up to 229 µM), for inactives: at the highest dose activity change, negative = inhibition, usual class: inhibitors. 610 compounds, 28% hits; further: nearly all actives have a fitted effect of over 45% in size
RECQ1 ADP FP = counter-screen for RECQ1 inhibitors: ADP displacement. shares compounds with RECQ1 inh-1. ADP fluorescence polarization displacement counterscreen. Potency, µM (doses to about 228 µM), without a hit: top-dose activity change, negative = inhibition, actives largely listed as inhibitors. 530 compounds, 27% hits; further: nearly all actives have a fitted effect of over 45% in size
RECQ1 inh-2 = RECQ1 helicase inhibition confirmed, round 2 | recombinant RECQ1 DNA unwinding, red fluorescence | shares compounds with RECQ1 inh-1 | Potency, µM (series often up to 119 µM), inactives show at the highest dose activity, negative = inhibition, most hits filed as inhibitors | 1,100 compounds, 15% hits; further: nearly all actives have a fitted effect of over 50% in size
Numbers without * were called inactive; i = inactive; ? = inconclusive; . = no result given; [ ] = remark or other dose. The call rests on the fitted dose curve; in most records, active means well fitted curve in the direction sought with a large enough effect; inconclusive means small, poorly fitted or top-dose-only effect, or another doubt; inactive means no such curve, though single readings can be large; an effect the other way counts as inactive or inconclusive. Unless noted, on the % scale 0 is the no-effect control and ±100 the full control effect; potency means the concentration at half of the fitted maximal effect.

SMILES	GLS inhibitor	APE1 inh	FEN1 inhibitor	Tb PGK inh	BLM inh	RECQ1 inh-1	RECQ1 inh-2	others
O=C(C=Cc1ccccc1)c1cc(Br)ccc1O	-8%	.	2%	-1%	.	.	.
COc1cc(NC(=O)c2cc3c(=O)n(Cc4ccco4)ccc3nc2C)cc(OC)c1OC	7%	.	-1%	-7%	2%	.	.
COc1ccc(C(=O)C[n+]2cccc3cc(Cl)ccc32)cc1	.	.	-5%	.	.	.	.
CC(C)CN(CC(C)C)c1ccc(/C=C/c2nc3ccccc3s2)cc1	.	.	-10%	.	.	.	.
Cc1ccc2nc(CO)[nH]c2c1	.	.	16%	.	.	.	.
Cc1cc(C(=O)O)ccc1-c1ccc(/C=C2\NC(=O)N(Cc3ccccc3Cl)C2=O)o1	-12%	-3%	?	?	-7%	-7%	.
Cc1ccc(C2C3=C(CCCC3=O)Nc3[nH]c(=S)[nH]c(=O)c32)cc1 (stereo unspecified)	?	-1%	-5%	-1%	0%	-9%	.
C=C1C=C(C(F)F)n2ncc(C(=O)NCc3ccc(OC)cc3)c2N1	.	.	0%	.	.	.	.
Cc1ccc2[nH]c(CSc3nnc(NC(=O)COc4ccc(F)cc4)s3)cc(=O)c2c1	-4%	.	4%	-3%	-8%	.	.
COc1ccc(/C=C2\SC(=S)N(C(Cc3ccccc3)C(=O)O)C2=O)cc1 (stereo unspecified)	-11%	0%	-6%	-1%	-6%	i	.
COc1cccc(-n2c(C)c3c(OC)cccc(=O)c3c2C)c1	0%	-6%	-11%	-4%	-8%	-11%	.
CCOc1ccc(N2C(=O)CC(Sc3ccccc3C(=O)O)C2=O)c([N+](=O)[O-])c1 (stereo unspecified)	4%	-1%	7%	-6%	-2%	i	.	RECQ1 conf=11%;RECQ1 ADP FP=2%
COc1ccc(S(=O)(=O)/N=C2/NC(=O)/C(=C/c3ccco3)S2)cc1	5%	?	-8%	-8%	5%	?	-27%
COc1ccc(-n2c(O)c(/C=N/NS(=O)(=O)c3ccc(C)cc3)c3ccccc3c2=O)cc1OC	-36%	3%	-33%	-1%	-4%	10µM*	?
CCOc1ccc(S(=O)(=O)NCCc2csc3nc(-c4ccc(F)cc4)nn23)cc1	-1%	.	-2%	i	3%	.	.
Cc1ccc(C(=O)c2c(C)oc3c2C(=O)C(=O)c2ccccc2-3)cc1	0%	-5%	-23%	-17%	-7%	?	56µM*
O=C(O)C1Cc2ccccc2CN1C(=O)COc1ccc(Cl)cc1Cl (stereo unspecified)	-7%	?	-1%	10%	-2%	i	.
CCn1c(SCC(=O)c2cc(C)n(CC3CCCO3)c2C)nc2ccccc21 (stereo unspecified)	22%	-6%	-13%	i	-17%	40µM*	-7%
Cc1ccc(/C=C/C(=O)NCc2ccccn2)o1	?	?	-26%	?	?	?	18µM*
CC(C)(C)C(=O)OCOC(=O)C1N2C(=O)CC2S(=O)(=O)C1(C)C (stereo unspecified)	-6%	.	.	.	.	.	.
O=C(CSc1ccc(Cl)cc1)Nc1ccc(-c2nc3ccccc3[nH]2)cc1	1%	-6%	-16%	-7%	-11%	28µM*	-28%
CCCCCn1c(C)c2c(OCC)cccc(=O)c2c1C	-4%	-8%	-3%	i	-12%	32µM*	-11%
NC(=O)CSc1nc2scc(-c3ccco3)c2c(=O)n1-c1ccccc1	-10%	11%	?	-13%	?	28µM*	?	RECQ1 conf=?;RECQ1 ADP FP=-5%[91.9 µM]
Cc1nccc2oc(=O)c(NC(=O)c3ccc(Cl)cc3)cc12	-9%	-5%	1%	i	-3%	i	.
CCOC(=O)c1nc2sc3c(c2c(=O)[nH]1)CCCC3	-1%	-2%	-4%	4%	0%	-6%	.
SMILES	GLS inhibitor	APE1 inh	FEN1 inhibitor	Tb PGK inh	BLM inh	RECQ1 inh-1	RECQ1 inh-2	others
Cn1c(=O)c2c(nc(SCc3nn[nH]n3)n2Cc2ccccc2F)n(C)c1=O	-6%	18%	-1%	0%	5%	i	.
Brc1ccc(C2C=Cc3ccccc32)cc1 (stereo unspecified)	.	.	16%	.	.	.	.
O=C1/C(=C/c2ccc(O)c(O)c2)Oc2ccccc21	.	?	.	.	-28%	?	45µM*
CCOc1cc(/C=C(/NC(C)=O)C(=O)O)cc(Cl)c1OCc1cccc(Br)c1	17%	20%	2%	i	-2%	-3%	.	RECQ1 conf=?;RECQ1 ADP FP=-9%
CC(=O)N(C)/C=C1\Sc2ccccc2C1=O	3%	0%	-2%	-7%	-2%	?	-15%
COc1ccc(S(=O)(=O)N2CCOCC2)cc1NC(=O)COC(=O)c1[nH]c(C)c(C(C)=O)c1C	-9%	-3%	-4%	1%	.	.	.
O=C(Cn1nc(C(=O)O)c2ccccc2c1=O)Nc1ccc2c(c1)C(=O)c1ccccc1C2=O	.	-3%	.	.	-8%	i	.	RECQ1 conf=?;RECQ1 ADP FP=112µM*
N#Cc1c[nH]n2c(NC3CCCC3)c(-c3ccc(Cl)cc3)nc12	?	.	2%	-9%	-4%	.	.
CCN1/C(=C/C=C/C=C/C=C/c2sc3ccccc3[n+]2CC)Sc2ccccc21	?	-31%	-17%	-8%	0%	.	.
C/C(N)=C(/C#N)C(=O)COC(=O)C1Cc2ccccc2CN1S(C)(=O)=O (stereo unspecified)	-22%	?	0%	-2%	-15%	?	?
O=C(CNS(=O)(=O)c1c(Cl)cccc1Cl)OCC(=O)c1ccc[nH]1	-16%	7%	-22%	-13%	-26%	?	-23%
